# “And” between values parts separate entries of the source, which are not always exact repeats. Equal values may be shown once. The source holds several records for some structures; these can differ, active in one and inactive in another. The source made the active and inactive calls. The calls were made as follows: active = hit-call score of the fitted dose curve at least 0.9, where 1 is the maximum; inactive = score below 0.9.
# Key:
# [1] = CEETOX_H295R_ESTRONE: CeeTox H295R High-throughput Steroidogenesis Assay for Estrone (AID 2283441); settings: actives raise or lower the signal;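 also: estrone secreted into medium measured by LC-MS/MS after dansyl derivatization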
# In short: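 H295R cells; 48 h forskolin (10 uM) prestimulation; 48 h compound exposure, 0.1% DMSO final. Medium estrone: MTBE extraction, dansyl derivatization, HPLC-MS/MS. Bidirectional fit vs DMSO.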
# [2] = CEETOX_H295R_PROG: CeeTox H295R High-throughput Steroidogenesis Assay for Progesterone (PROG) (AID 2283442); settings: actives raise or lower the signal
# In short: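 Measured analyte is progesterone secreted by H295R cells at 48 h of chemical treatment, following 10 uM forskolin priming. Quantitation used HPLC-MS/MS against a 7-point standard curve; cytotoxicity was checked by MTT absorbance.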
# [3] = read-out: Tumor necrosis factor receptor superfamily member 6 (Homo sapiens) (UniProt P25445); assay: LTEA_HepaRG_FAS: Life Technologies and Expression Analysis (LTEA) Assay for Fas cell surface death receptor (FAS) using HepaRG (AID 2283447); settings: mRNA level, 48 h; actives raise or lower the signal
# In short: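 Differentiated human HepaRG cells, pre-cultured 48 h, were exposed in duplicate for 48 h to 8-point half-log concentrations (top 100 uM, 0.5% DMSO) in serum-free induction medium; FAS mRNA measured by qRT-PCR, normalized to ACTB/GAPDH/POLR2A, bidirectional fit versus DMSO.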
# [4] = read-out: Cyclin D2 (CCND2), CCND2 (gene 894); assay: LTEA_HepaRG_CCND2: Life Technologies and Expression Analysis (LTEA) Assay for Cyclin D2 (CCND2) using HepaRG (AID 2283449); settings: mRNA level, 48 h; actives raise or lower the signal;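 also: CCND2 transcript measured by TaqMan qRT-PCR and normalised to three housekeeping genes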
# In short: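 Differentiated human HepaRG cells were exposed for 48 h in serum-free induction medium to eight half-log concentrations topping at 100 uM (0.5% DMSO vehicle). CCND2 mRNA was quantified by TaqMan qRT-PCR, normalised to ACTB, GAPDH and POLR2A, and fitted bidirectionally against DMSO.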
# [5] = read-out: Cyclin Dependent Kinase Inhibitor 1A (CDKN1A), CDKN1A (gene 1026); assay: LTEA_HepaRG_CDKN1A: Life Technologies and Expression Analysis (LTEA) Assay for Cyclin Dependent Kinase Inhibitor 1A (CDKN1A) using HepaRG (AID 2283450); settings: mRNA level, 48 h; actives raise or lower the signal
# In short: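 Gain or loss of CDKN1A transcript is scored by bidirectional fitting against 0.5% DMSO vehicle. Human HepaRG cultures receive chemicals for 48 h across an 8-point series peaking at 100 uM; expression comes from qRT-PCR.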
# [6] = read-out: Cyclin D1 (CCND1), CCND1 (gene 595); assay: LTEA_HepaRG_CCND1: Life Technologies and Expression Analysis (LTEA) Assay for Cyclin D1 (CCND1) using HepaRG (AID 2283451); settings: mRNA level, 48 h; actives raise or lower the signal;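 as to AC50: TaqMan qRT-PCR transcript level normalised to ACTB GAPDH and POLR2A housekeeping genes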
# In short: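 Expression change is measured by qRT-PCR in HepaRG cells after 48 h treatment across eight concentrations topping at 100 uM, with duplicate wells and DMSO (0.5%) serving as baseline for bidirectional fitting.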
# [7] = read-out: flavin-containing dimethylaniline monooxygenases 3 (FMO3), FMO3 (gene 2328); assay: LTEA_HepaRG_FMO3: Life Technologies and Expression Analysis (LTEA) Assay for flavin-containing dimethylaniline monooxygenases 3 (FMO3) using HepaRG (AID 2283453); settings: mRNA level, 48 h; actives raise or lower the signal;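 as to AC50: FMO3 transcript by TaqMan qRT-PCR normalized to ACTB GAPDH and POLR2A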
# In short: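 HepaRG, 48 h exposure, 8-pt half-log series from 100 uM, 0.5% DMSO vehicle, duplicates; FMO3 transcript by Fluidigm TaqMan qRT-PCR, housekeeping-normalized; gain/loss fit vs DMSO.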
# [8] = read-out: Cytochrome P450 (CYP1A1), CYP1A1 (gene 1543); assay: LTEA_HepaRG_CYP1A1: Life Technologies and Expression Analysis (LTEA) Assay for Cytochrome P450 (CYP1A1) using HepaRG (AID 2283454); settings: mRNA level, 48 h; actives raise or lower the signal
# In short: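 Using HepaRG cultures with 0.5% DMSO as vehicle, eight-concentration exposures (max 100 uM) lasted 48 h. Transcript levels were measured by TaqMan qRT-PCR and normalized to ACTB, GAPDH and POLR2A.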
# [9] = read-out: CFLAR gene, CFLAR (gene 8837); assay: LTEA_HepaRG_CFLAR: Life Technologies and Expression Analysis (LTEA) Assay for CFLAR gene using HepaRG (AID 2283455); settings: mRNA level, 48 h; actives raise or lower the signal
# In short: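 HepaRG cells were plated for 48 h, switched to serum-free induction medium, then exposed in duplicate for 48 h to 8 concentrations (top 100 uM, half-log steps, 0.5% DMSO). CFLAR mRNA was measured by qRT-PCR, normalized to ACTB, GAPDH and POLR2A.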
# [10] = read-out: Forkhead box O1 (FOXO1), FOXO1 (gene 2308); assay: LTEA_HepaRG_FOXO1: Life Technologies and Expression Analysis (LTEA) Assay for Forkhead box O1 (FOXO1) using HepaRG (AID 2283456); settings: mRNA level, 48 h; actives raise or lower the signal
# In short: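 Differentiated human HepaRG cells in serum-free induction medium were exposed in duplicate for 48 h to eight half-log concentrations (top 100 uM, 0.5% DMSO). FOXO1 mRNA was measured by TaqMan qRT-PCR, normalised to ACTB, GAPDH and POLR2A, and fitted bidirectionally against DMSO.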
# [11] = read-out: Forkhead box O3 (FOXO3), FOXO3 (gene 2309); assay: LTEA_HepaRG_FOXO3: Life Technologies and Expression Analysis (LTEA) Assay for Forkhead box O3 (FOXO3) using HepaRG (AID 2283459); settings: mRNA level, 48 h; actives raise or lower the signal
# In short: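 Differentiated human HepaRG cells in serum-free induction medium were exposed in duplicate for 48 h to eight half-log concentrations up to 100 uM in 0.5% DMSO. FOXO3 mRNA was quantified by qRT-PCR, normalized to ACTB, GAPDH and POLR2A, with bidirectional fitting versus DMSO.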
# [12] = read-out: ABC Transporter (ABCB1), ABCB1 (gene 5243); assay: LTEA_HepaRG_ABCB1: Life Technologies and Expression Analysis (LTEA) Assay for ABC Transporter (ABCB1) using HepaRG (AID 2283460); settings: mRNA level, 48 h; actives raise or lower the signal
# In short: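 Differentiated human HepaRG cells, plated 48 h then switched to serum-free induction medium, were exposed in duplicate to eight half-log concentrations up to 100 uM in 0.5% DMSO for 48 h. ABCB1 mRNA was measured by TaqMan qRT-PCR, normalized to ACTB/GAPDH/POLR2A.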
# [13] = read-out: growth arrest and DNA damage 45 (GADD45B), GADD45B (gene 4616); assay: LTEA_HepaRG_GADD45B: Life Technologies and Expression Analysis (LTEA) Assay for growth arrest and DNA damage 45 (GADD45B) using HepaRG (AID 2283461); settings: mRNA level, 48 h; actives raise or lower the signal
# In short: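 Human HepaRG monolayers receive chemicals for 48 h at eight half-log concentrations, highest 100 uM, in 0.5% DMSO. Expression is measured by TaqMan qRT-PCR and normalized to ACTB, GAPDH and POLR2A.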
# [14] = read-out: ABC Transporter (ABCC3), ABCC3 (gene 8714); assay: LTEA_HepaRG_ABCC3: Life Technologies and Expression Analysis (LTEA) Assay for ABC Transporter (ABCC3) using HepaRG (AID 2283462); settings: mRNA level, 48 h; actives raise or lower the signal
# In short: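 Transcriptional change of ABCC3 in HepaRG after 48 h treatment, determined by qRT-PCR normalized to endogenous controls. Concentrations spanned eight half-log steps to 100 uM in 0.5% DMSO.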
# [15] = read-out: ABC Transporter (ABCB11), ABCB11 (gene 8647); assay: LTEA_HepaRG_ABCB11: Life Technologies and Expression Analysis (LTEA) Assay for ABC Transporter (ABCB11) using HepaRG (AID 2283463); settings: mRNA level, 48 h; actives raise or lower the signal
# In short: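 Differentiated human HepaRG cells were exposed for 48 h in serum-free induction medium to eight half-log concentrations up to 100 uM in 0.5% DMSO. ABCB11 mRNA was quantified by qRT-PCR, normalized to ACTB, GAPDH and POLR2A, and fitted bidirectionally versus DMSO.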
# [16] = read-out: ABC Transporter (ABCC2), ABCC2 (gene 1244); assay: LTEA_HepaRG_ABCC2: Life Technologies and Expression Analysis (LTEA) Assay for ABC Transporter (ABCC2) using HepaRG (AID 2283464); settings: mRNA level, 48 h; actives raise or lower the signal
# In short: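 After plating and 48 h culture, HepaRG medium is replaced with serum-free induction medium and chemicals are added (8 concentrations, max 100 uM, 0.5% DMSO) for 48 h. Total RNA then undergoes qRT-PCR for ABCC2 with housekeeping normalization.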
# [17] = read-out: growth arrest and DNA damage 45 (GADD45A), GADD45A (gene 1647); assay: LTEA_HepaRG_GADD45A: Life Technologies and Expression Analysis (LTEA) Assay for growth arrest and DNA damage 45 (GADD45A) using HepaRG (AID 2283458); settings: mRNA level, 48 h; actives raise or lower the signal
# In short: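 Differentiated HepaRG cells were exposed in duplicate for 48 h in serum-free induction medium to 8-point half-log concentrations up to 100 uM in 0.5% DMSO. GADD45A mRNA was measured by TaqMan qRT-PCR, normalized to ACTB, GAPDH and POLR2A, with bidirectional fitting versus DMSO.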
# [18] = read-out: Fatty acid synthase (Homo sapiens) (UniProt P49327); assay: LTEA_HepaRG_FASN: Life Technologies and Expression Analysis (LTEA) Assay for Fatty Acid Synthase (FASN) using HepaRG (AID 2283448); settings: mRNA level, 48 h; actives raise or lower the signal
# In short: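 Differentiated human HepaRG cells were exposed for 48 h in serum-free induction medium to eight half-log concentrations up to 100 uM in 0.5% DMSO, in duplicate. FASN mRNA was quantified by TaqMan qRT-PCR, normalized to ACTB/GAPDH/POLR2A, and fitted bidirectionally against DMSO.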
# Sequence of Fatty acid synthase (Homo sapiens) (P49327 whole entry, looked up): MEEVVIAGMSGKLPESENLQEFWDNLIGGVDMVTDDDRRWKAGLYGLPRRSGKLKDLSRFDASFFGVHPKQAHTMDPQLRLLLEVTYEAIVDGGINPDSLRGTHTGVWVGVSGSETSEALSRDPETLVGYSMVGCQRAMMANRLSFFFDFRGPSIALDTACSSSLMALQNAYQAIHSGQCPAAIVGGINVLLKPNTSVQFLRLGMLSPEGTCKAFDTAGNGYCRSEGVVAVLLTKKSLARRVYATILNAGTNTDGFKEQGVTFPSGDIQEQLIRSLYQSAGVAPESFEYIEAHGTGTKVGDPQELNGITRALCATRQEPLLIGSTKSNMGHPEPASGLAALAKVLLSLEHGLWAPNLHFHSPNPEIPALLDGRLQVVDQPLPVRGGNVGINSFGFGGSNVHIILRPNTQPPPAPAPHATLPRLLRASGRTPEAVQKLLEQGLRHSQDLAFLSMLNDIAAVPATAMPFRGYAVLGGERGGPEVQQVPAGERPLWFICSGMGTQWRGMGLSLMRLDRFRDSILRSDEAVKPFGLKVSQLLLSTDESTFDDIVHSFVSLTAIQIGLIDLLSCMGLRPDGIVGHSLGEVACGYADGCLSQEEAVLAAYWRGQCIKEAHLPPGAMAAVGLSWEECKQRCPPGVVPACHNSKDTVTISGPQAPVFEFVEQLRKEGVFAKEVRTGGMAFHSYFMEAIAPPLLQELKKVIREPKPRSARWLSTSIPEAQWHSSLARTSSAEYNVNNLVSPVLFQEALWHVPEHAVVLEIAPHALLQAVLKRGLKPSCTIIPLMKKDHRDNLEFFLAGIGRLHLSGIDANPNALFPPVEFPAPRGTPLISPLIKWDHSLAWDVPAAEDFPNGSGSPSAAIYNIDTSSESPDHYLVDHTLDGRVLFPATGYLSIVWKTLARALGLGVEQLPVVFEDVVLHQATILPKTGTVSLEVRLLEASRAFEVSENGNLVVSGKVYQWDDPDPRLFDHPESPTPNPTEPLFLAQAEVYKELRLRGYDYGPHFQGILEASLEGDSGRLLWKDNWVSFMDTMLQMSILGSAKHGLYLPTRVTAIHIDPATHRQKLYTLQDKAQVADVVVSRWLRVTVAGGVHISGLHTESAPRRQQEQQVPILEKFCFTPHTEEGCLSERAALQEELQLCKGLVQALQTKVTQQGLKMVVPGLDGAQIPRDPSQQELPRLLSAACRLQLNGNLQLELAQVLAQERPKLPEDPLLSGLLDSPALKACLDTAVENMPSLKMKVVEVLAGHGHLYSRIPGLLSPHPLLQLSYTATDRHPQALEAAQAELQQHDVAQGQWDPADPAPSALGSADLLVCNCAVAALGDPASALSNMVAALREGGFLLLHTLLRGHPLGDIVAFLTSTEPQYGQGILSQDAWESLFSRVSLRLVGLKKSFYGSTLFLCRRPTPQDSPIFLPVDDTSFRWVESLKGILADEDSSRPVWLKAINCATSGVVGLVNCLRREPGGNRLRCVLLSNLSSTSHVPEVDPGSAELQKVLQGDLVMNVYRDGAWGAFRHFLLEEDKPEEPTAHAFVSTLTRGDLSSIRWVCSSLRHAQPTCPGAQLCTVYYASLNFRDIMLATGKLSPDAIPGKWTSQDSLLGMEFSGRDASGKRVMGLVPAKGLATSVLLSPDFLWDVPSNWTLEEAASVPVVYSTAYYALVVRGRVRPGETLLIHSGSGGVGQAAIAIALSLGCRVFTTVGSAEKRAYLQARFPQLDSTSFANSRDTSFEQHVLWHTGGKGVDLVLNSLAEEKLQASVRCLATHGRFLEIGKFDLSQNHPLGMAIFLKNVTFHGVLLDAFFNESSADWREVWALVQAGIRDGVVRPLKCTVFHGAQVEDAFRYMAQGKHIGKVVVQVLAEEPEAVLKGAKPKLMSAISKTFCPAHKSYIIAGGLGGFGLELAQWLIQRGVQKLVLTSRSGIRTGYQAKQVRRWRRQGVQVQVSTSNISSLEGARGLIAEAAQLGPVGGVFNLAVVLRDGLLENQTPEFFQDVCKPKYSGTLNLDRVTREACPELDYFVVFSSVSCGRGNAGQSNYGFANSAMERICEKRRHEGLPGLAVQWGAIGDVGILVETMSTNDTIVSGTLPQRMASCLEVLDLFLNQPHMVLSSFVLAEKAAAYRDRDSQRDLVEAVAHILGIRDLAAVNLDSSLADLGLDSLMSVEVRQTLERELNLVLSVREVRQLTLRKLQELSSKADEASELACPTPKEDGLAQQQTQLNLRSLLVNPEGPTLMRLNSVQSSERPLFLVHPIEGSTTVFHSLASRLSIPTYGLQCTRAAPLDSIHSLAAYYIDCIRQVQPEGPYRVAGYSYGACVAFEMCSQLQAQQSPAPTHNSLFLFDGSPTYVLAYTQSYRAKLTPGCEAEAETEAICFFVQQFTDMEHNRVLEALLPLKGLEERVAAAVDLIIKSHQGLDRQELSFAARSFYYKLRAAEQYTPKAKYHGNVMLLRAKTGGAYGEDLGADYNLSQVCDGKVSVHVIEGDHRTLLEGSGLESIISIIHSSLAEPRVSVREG
smiles,measurement,setting,value
CCCCOC(=O)[C@@H](C)Oc1ccc(Oc2ccc(C(F)(F)F)cn2)cc1,outcome,[1],inactive
same,outcome,[2],inactive
same,outcome,[3],inactive
same,outcome,[4],inactive
same,outcome,[5],inactive
same,outcome,[6],inactive
same,outcome,[7],inactive
same,AC50,[8],50.2 µM (active)
same,outcome,[9],inactive
same,outcome,[10],inactive
same,outcome,[11],inactive
same,outcome,[12],inactive
same,outcome,[13],inactive
same,outcome,[14],inactive
same,AC50,[15],20.6 µM (active)
same,outcome,[16],inactive
CCCCC(CC)CN1C(=O)C2C3C=CC(C3)C2C1=O (configuration not stated),outcome,[1],inactive
same,outcome,[2],inactive
same,outcome,[3],inactive
same,outcome,[4],inactive
same,AC50,[5],77.1 µM (active)
same,outcome,[6],inactive
same,AC50,[7],78.7 µM (active)
same,AC50,[8],12.6 µM (active)
same,outcome,[9],inactive
same,outcome,[11],inactive
same,AC50,[12],12.5 µM (active)
same,outcome,[13],inactive
same,AC50,[14],50 µM (active)
same,AC50,[15],89 µM (active)
same,outcome,[16],inactive
C[C@]12C[C@H](O)[C@H]3[C@@H](CCC4=CC(=O)CC[C@@]43C)[C@@H]1CC[C@@H]2C(=O)CO,outcome,[1],inactive
same,outcome,[3],inactive
same,outcome,[4],inactive
same,outcome,[5],inactive
same,outcome,[6],inactive
same,outcome,[7],inactive
same,AC50,[8],50 µM (active)
same,outcome,[9],inactive
same,outcome,[10],inactive
same,outcome,[17],inactive
same,outcome,[11],inactive
same,AC50,[12],70 µM (active)
same,outcome,[13],inactive
same,outcome,[14],inactive
same,outcome,[15],inactive
same,AC50,[16],67.9 µM (active)
S=C(S)NCCNC(=S)S.[Mn+2].[S-]C([S-])=NCCN=C([S-])[S-].[Zn+2],outcome,[2],inactive
same,AC50,[3],1.63 µM (active)
same,outcome,[3],inactive
same,AC50,[18],1.14 µM (active) and 714 nM (active) and 1.11 µM (active)
same,outcome,[4],inactive
same,AC50,[5],25 µM (active) and 3.66 µM (active)
same,outcome,[5],inactive
same,AC50,[6],0.187 µM (active)
same,outcome,[6],inactive
same,AC50,[7],4.22 µM (active) and 2.04 µM (active) and 2.68 µM (active)
same,AC50,[8],116 nM (active) and 122 nM (active)
same,AC50,[9],1.31 µM (active) and 1.18 µM (active) and 1.48 µM (active)
same,AC50,[10],4.79 µM (active) and 9.06 µM (active)
same,outcome,[10],inactive
same,AC50,[11],1.62 µM (active) and 1.21 µM (active)
same,outcome,[11],inactive
same,AC50,[12],881 nM (active) and 993 nM (active) and 732 nM (active)
same,AC50,[13],3.12 µM (active) and 2.14 µM (active) and 4.41 µM (active)
same,AC50,[14],717 nM (active) and 898 nM (active) and 1.03 µM (active)
same,AC50,[15],695 nM (active) and 718 nM (active) and 693 nM (active)
same,AC50,[16],1.09 µM (active) and 988 nM (active) and 1.44 µM (active)
CC(C)(C)[C@@H](O)[C@@H](Cc1ccc(Cl)cc1)n1cncn1,outcome,[2],inactive
same,outcome,[3],inactive
same,outcome,[4],inactive
same,outcome,[5],inactive
same,outcome,[6],inactive
same,outcome,[7],inactive
same,AC50,[8],33.9 µM (active)
same,outcome,[9],inactive
same,outcome,[11],inactive
same,AC50,[12],8.74 µM (active)
same,outcome,[14],inactive
same,outcome,[15],inactive
same,AC50,[16],13.1 µM (active)
O=C(Nc1ccc([N+](=O)[O-])cc1Cl)c1cc(Cl)ccc1O,outcome,[1],inactive
same,outcome,[2],inactive
same,AC50,[3],3.08 µM (active)
same,outcome,[4],inactive
same,outcome,[5],inactive
same,AC50,[6],3.16 µM (active)
same,AC50,[7],2.69 µM (active)
same,AC50,[8],0.147 µM (active)
same,AC50,[9],2.33 µM (active)
same,AC50,[17],4.29 µM (active)
same,outcome,[11],inactive
same,AC50,[12],2.25 µM (active)
same,AC50,[13],3.32 µM (active)
same,AC50,[14],3.52 µM (active)
same,AC50,[15],3.37 µM (active)
same,AC50,[16],3.13 µM (active)

# Source: PubChem BioAssay (EPA / NIEHS)
